Assay results published in PubChem BioAssay AID1159580 (chemical genetic matrix, 2015).
The campaign covered roughly 5,500 compounds. About 2,000 (36%) were called active. Inconclusive results (about 18%) are left out. No stated cut-off is given here; in the data, active means normalized growth mostly below about 0.91 (no sharp cut-off); inconclusive means no clear call, values can overlap the other calls; inactive means mostly above about 0.92. The list shows a part of the results.

Assay: chemical genetic growth profiling, strain panel (AID 1159580);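 further: tested at 20 µM; growth read once vehicle control cultures reached saturation at 30 °C; 1 = growth at the plate median or of vehicle wells; lower values mean less growth of the strain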
Conditions: S. cerevisiae deletion strains, growth OD
[1] = locus YAL040C, strain CLN3, active compounds read low
[2] = locus YCL061C, strain MRC1 (second series), active compounds read low
[3] = locus YDR363W, strain ESC2, active compounds read low
[4] = locus YER002W, strain NOP16, active compounds read low
[5] = locus YGR229C, strain SMI1, active compounds read low
[6] = locus YMR263W, strain SAP30, active compounds read low
[7] = locus YNL128W, strain TEP1, active compounds read low
[8] = locus YNL175C, strain NOP13, active compounds read low
[9] = locus YNL197C, strain WHI3, active compounds read low
[10] = locus YNL224C, strain SQS1, active compounds read low
[11] = locus YNL322C, strain KRE1, active compounds read low
[12] = locus YOR083W, strain WHI5 (second series), active compounds read low
[13] = locus YPL055C, strain LGE1, active compounds read low
[14] = locus YPL241C, strain CIN2, active compounds read low
[15] = locus YMR307W, strain GAS1, active compounds read low

Measured: normalized growth

O=C(Nc1cc(C(=O)Nc2ccc(S(=O)(=O)O)cc2S(=O)(=O)O)cc(C(=O)Nc2ccc(S(=O)(=O)O)cc2S(=O)(=O)O)c1)Nc1cc(C(=O)Nc2ccc(S(=O)(=O)O)cc2S(=O)(=O)O)cc(C(=O)Nc2ccc(S(=O)(=O)O)cc2S(=O)(=O)O)c1
inactive: locus YAL013W, strain DEP1, active compounds read low 0.995 | [1] 1.01 | [2] 0.998 | locus YDR150W, strain NUM1, active compounds read low 0.997 | [3] 0.954 | [4] 1.02 | locus YGR078C, strain PAC10, active compounds read low 0.987 | [5] 0.995 | [6] 0.99 | [7] 1 | [8] 1.01 | [9] 1.01 | [10] 0.993 | [11] 1.02 | [12] 0.993 | [13] 0.968 | [14] 1.01

CC(C)(C)c1o[nH]c(=O)c1CC(N)C(=O)O (stereo not given)
inactive: [1] 1.03 | [2] 1.01 | [4] 1 | [15] 0.968 | [7] 1 | [8] 1 | [9] 0.991 | [10] 0.992 | [11] 0.997 | [12] 1 | [14] 1.02

CC1=C[C@@H]2c3cccc4[nH]cc(c34)C[C@H]2N(C)C1
inactive: [1] 0.988 | [4] 0.993 | locus YJR075W, strain HOC1, active compounds read low 1 | [6] 0.996 | [15] 1.01 | [8] 1 | [9] 1.01 | [10] 0.987 | [12] 1

Clc1cc(I)cc(Cl)c1NC1=NCCN1
inactive: [1] 1.01 | [2] 1.01 | [3] 1.02 | [4] 1.01 | [15] 0.987 | [8] 1.01 | [9] 1.01 | [10] 1.01 | [12] 1.06 | [13] 0.986

N=S(=O)(O)Cc1noc2ccccc12
inactive: [1] 0.966 | [2] 1 | [3] 1.03 | [4] 1.01 | [5] 1.01 | [15] 1.01 | [7] 1.05 | locus YNL153C, strain GIM3, active compounds read low 0.998 | [8] 0.996 | [9] 1.02 | [10] 1.01 | [12] 1 | [14] 1.01
